The record followed here is PubChem BioAssay (NCATS).

Several values for one entry are separate records, joined by “and”; a condition that tells them apart may be missing. Equal values may be shown once. Records with an inconclusive call do not appear. Some compounds were tested as several samples or in several runs, with calls that do not always agree. Activity calls are given as the source filed them. Unless noted, calls follow the shape of the dose curve; as a rule, active = well fitted inhibition curve with a large enough effect; inconclusive = small, poorly fitted or top-dose-only effect; inactive = no such curve, though single readings can be large or run the other way.

One experiment deals with Rap guanine nucleotide exchange factor 4 (Homo sapiens) (UniProt Q8WZA2). Nature of the experiment: Confirmatory qHTS for antagonist of cAMP-regulated guanine nucleotide exchange factor 4 (EPAC2) (AID 1645885). Also: nearly all actives have a fitted effect of over 25% in size. Also: potency is read from the fitted curve at half-maximal effect. As to activity change, negative = inhibition: % is scaled to controls: 0 for no effect and ±100 for the full control effect. As to conditions: EPAC2 Rap1B-BODIPY-GDP exchange fluorescence, biochemical; series mostly up to 114 µM; activity change, negative = inhibition: at the top concentration. A general note: qHTS replaces the single test concentration by a dilution series.
Sequence of Rap guanine nucleotide exchange factor 4 (Homo sapiens) (Q8WZA2 whole entry, looked up): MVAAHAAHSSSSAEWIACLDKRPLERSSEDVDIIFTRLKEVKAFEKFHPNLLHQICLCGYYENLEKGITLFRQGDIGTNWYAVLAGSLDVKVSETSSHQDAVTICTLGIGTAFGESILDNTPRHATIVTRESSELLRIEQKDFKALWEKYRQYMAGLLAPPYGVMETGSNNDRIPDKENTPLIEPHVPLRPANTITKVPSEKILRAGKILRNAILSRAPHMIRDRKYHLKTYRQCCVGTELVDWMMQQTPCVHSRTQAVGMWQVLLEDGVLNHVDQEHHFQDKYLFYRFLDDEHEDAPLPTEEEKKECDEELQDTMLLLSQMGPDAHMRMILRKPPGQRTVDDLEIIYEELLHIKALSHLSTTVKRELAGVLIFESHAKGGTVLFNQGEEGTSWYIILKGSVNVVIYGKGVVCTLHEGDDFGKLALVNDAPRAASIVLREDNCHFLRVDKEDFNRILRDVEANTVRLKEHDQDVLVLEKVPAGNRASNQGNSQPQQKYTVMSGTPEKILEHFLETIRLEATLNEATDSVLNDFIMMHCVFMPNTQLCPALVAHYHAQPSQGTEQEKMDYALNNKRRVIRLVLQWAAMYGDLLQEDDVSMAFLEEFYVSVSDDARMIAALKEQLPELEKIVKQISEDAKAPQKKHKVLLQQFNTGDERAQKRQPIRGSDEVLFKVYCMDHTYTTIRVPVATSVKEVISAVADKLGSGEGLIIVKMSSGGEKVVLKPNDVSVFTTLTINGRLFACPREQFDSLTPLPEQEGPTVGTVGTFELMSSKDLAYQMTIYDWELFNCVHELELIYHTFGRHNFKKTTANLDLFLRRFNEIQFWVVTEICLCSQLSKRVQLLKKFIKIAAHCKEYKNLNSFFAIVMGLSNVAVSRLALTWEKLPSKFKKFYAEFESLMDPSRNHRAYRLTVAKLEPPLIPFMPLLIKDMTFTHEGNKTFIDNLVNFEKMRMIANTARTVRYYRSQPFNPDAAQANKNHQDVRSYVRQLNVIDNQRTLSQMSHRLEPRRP
On to `Cc1cc2nc3c(=O)[nH]c(=O)nc-3n(C[C@H](O)[C@H](O)[C@H](O)CO)c2cc1C`, for which the Potency result is “inactive”.
The same measure, in the same setting: then `CCN(CC)C(C)CN1c2ccccc2Sc2ccccc21` (configuration not stated), with 55.5 µM (active).
As for `CCCc1c(OCCCCc2nn[nH]n2)ccc(C(C)=O)c1O`, the Potency was 15.6 µM (active) and the activity change, negative = inhibition was -26.3% [at 12.7 µM] (inactive).
Take `CNC(=O)Oc1ccc2c(c1)[C@]1(C)CCN(C)[C@@H]1N2C`: the “activity change, negative = inhibition” value was -2.63% (inactive).
Turning to `CCN(CC)CCCC(C)Nc1c2ccc(Cl)cc2nc2ccc(OC)cc12` (configuration not stated), the Potency result was “inactive”.
Still for that read-out and setting: then `Cc1c(Cl)cccc1Nc1ccccc1C(=O)O`, with 44.1 µM (active).
In the case of `CC1(C)Oc2ccc(C#N)cc2[C@@H](N2CCCC2=O)[C@@H]1O`, the “activity change, negative = inhibition” value was 16.1% (inactive).
On to `O=C1Nc2ccc(Cl)cc2[C@@](C#CC2CC2)(C(F)(F)F)O1`, for which the Potency was 44.1 µM (active).

In the next experiment the target is Catechol O-methyltransferase (Homo sapiens) (UniProt P21964). As to the kind of experiment: Confirmatory Screen for Target Class Profiling of Small Molecule Inhibitors of Methyltransferases (AID 1745852; calls by dose curve; as to activity change, negative = inhibition: % is scaled to controls: 0 for no effect and ±100 for the full control effect). As to conditions: MTase-Glo luminescence, SAH detection, recombinant enzyme; measured here: COMT max response; stronger effect = lower value.
Sequence of Catechol O-methyltransferase (Homo sapiens) (P21964 whole entry, looked up): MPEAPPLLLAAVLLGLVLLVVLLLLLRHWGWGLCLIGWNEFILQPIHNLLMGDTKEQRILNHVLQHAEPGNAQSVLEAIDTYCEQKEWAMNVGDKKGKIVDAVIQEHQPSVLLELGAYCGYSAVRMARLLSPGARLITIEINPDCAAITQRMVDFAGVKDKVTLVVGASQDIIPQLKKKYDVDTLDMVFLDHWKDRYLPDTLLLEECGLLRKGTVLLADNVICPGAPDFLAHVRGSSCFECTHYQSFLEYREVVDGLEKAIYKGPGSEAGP
`CC(C)(C)[C@]1(O)CCN2C[C@H]3c4ccccc4CCc4cccc(c43)[C@@H]2C1`: the activity was -2.14%.
Still for that read-out and setting: then `Cc1cc(C(C#N)c2ccc(Cl)cc2)c(Cl)cc1NC(=O)c1cc(I)cc(I)c1O` (configuration not stated), with -21.3%; and `C[C@]12CC[C@@H]3c4ccc(O)cc4CC[C@H]3[C@@H]1CCC2=O`, with -21.5%; and `CN1CCN(C2Cc3ccccc3Sc3ccc(Cl)cc32)CC1` (configuration not stated), with 14.6%.
In the case of `NC(N)=NCCC[C@H](N)C(=O)O`, the activity is 6.47%.
In the case of `COc1ccc(Cl)cc1C(=O)NCCc1ccc(S(=O)(=O)NC(=O)NC2CCCCC2)cc1`, the activity is -8.62%.
As to `Cc1ccc2nc(N)[nH]c(=O)c2c1Sc1ccncc1`, the activity was -5.5%.
Take `CCN(CC)CCCC(C)Nc1c2ccc(Cl)cc2nc2ccc(OC)cc12` (configuration not stated): the activity is -1.98% and -3.74%.
On the same count and under the same terms, then `Cc1cc(N)c2ccccc2[n+]1CCCCCCCCCC[n+]1c(C)cc(N)c2ccccc21`, with 2.05%; and `CC(C)(O)c1ccccc1CC[C@@H](SCC1(CC(=O)O)CC1)c1cccc(/C=C/c2ccc3ccc(Cl)cc3n2)c1`, with -3.13%.
Still for that read-out and setting: then `CN(C)CC[C@@H](c1ccc(Cl)cc1)c1ccccn1`, with -1.71%; and `O=C1Nc2ccc(Cl)cc2[C@@](C#CC2CC2)(C(F)(F)F)O1`, with -1.93%.

The target in the next experiment is Guanidinoacetate N-methyltransferase (Homo sapiens) (UniProt Q14353). The experiment is described as above. As to conditions: MTase-Glo luminescence, SAH detection, recombinant enzyme; at 57.3 µM (top of the series).
Consider `CC(C)(C)[C@]1(O)CCN2C[C@H]3c4ccccc4CCc4cccc(c43)[C@@H]2C1`, for which the activity change, negative = inhibition stood at 6.2%.
For `C[C@]12CC[C@@H]3c4ccc(O)cc4CC[C@H]3[C@@H]1CCC2=O`, the activity change, negative = inhibition was -1.67%.
Still for that read-out and setting: then `CN1CCN(C2Cc3ccccc3Sc3ccc(Cl)cc32)CC1` (configuration not stated), with 8.35%.
In the case of `NC(N)=NCCC[C@H](N)C(=O)O`, the activity change, negative = inhibition is -1.16%.
Same read-out and setting: then `COc1ccc(Cl)cc1C(=O)NCCc1ccc(S(=O)(=O)NC(=O)NC2CCCCC2)cc1`, with -1.47%; and `Cc1ccc2nc(N)[nH]c(=O)c2c1Sc1ccncc1`, with 2.89%.
On the same count and under the same terms, then `CCN(CC)CCCC(C)Nc1c2ccc(Cl)cc2nc2ccc(OC)cc12` (configuration not stated), with 2.96%; and `Cc1cc(N)c2ccccc2[n+]1CCCCCCCCCC[n+]1c(C)cc(N)c2ccccc21`, with -0.381%.
Same read-out and setting: then `CC(C)(O)c1ccccc1CC[C@@H](SCC1(CC(=O)O)CC1)c1cccc(/C=C/c2ccc3ccc(Cl)cc3n2)c1`, with -3.41%; and `CN(C)CC[C@@H](c1ccc(Cl)cc1)c1ccccn1`, with 2.46%; and `O=C1Nc2ccc(Cl)cc2[C@@](C#CC2CC2)(C(F)(F)F)O1`, with 0%.
